This is part of a sample that, as a whole, favours compounds with a hit. Of some 83,000 tested, about 20% had one in any assay.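 Cells were grown in 96-well plates and exposed to the test compound at a single concentration for 48 hours; results are reported as percent growth, with values below 10 considered active.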 The source made the active and inactive calls.
Experiments:
Test in all cases: NCI-60 one-dose screen, 48 h (100 = growth as untreated, 0 = no growth, -100 = all killed)
Conditions in all cases: 10 µM unless noted
DU-145 prostate = system: DU-145 prostate
K-562 leukemia = system: K-562 leukemia
MALME-3M melanoma = system: MALME-3M melanoma
MDA-MB-231 breast = system: MDA-MB-231 breast
RXF 393 renal = system: RXF 393 renal
SF-268 CNS = system: SF-268 CNS
SF-295 CNS = system: SF-295 CNS
SF-539 CNS = system: SF-539 CNS
UACC-257 melanoma = system: UACC-257 melanoma
M14 melanoma = system: M14 melanoma
HCT-15 colon = system: HCT-15 colon
HT29 colon = system: HT29 colon
SNB-75 CNS = system: SNB-75 CNS
SNB-19 CNS = system: SNB-19 CNS
U251 CNS = system: U251 CNS
SK-MEL-5 melanoma = system: SK-MEL-5 melanoma
UACC-62 melanoma = system: UACC-62 melanoma
LOX IMVI melanoma = system: LOX IMVI melanoma
SK-MEL-28 melanoma = system: SK-MEL-28 melanoma

| Compound | growth (DU-145 prostate) | growth (K-562 leukemia) | growth (MALME-3M melanoma) | growth (MDA-MB-231 breast) | growth (RXF 393 renal) | growth (SF-268 CNS) | growth (SF-295 CNS) | growth (SF-539 CNS) | growth (UACC-257 melanoma) | growth (M14 melanoma) | growth (HCT-15 colon) | growth (HT29 colon) | growth (SNB-75 CNS) | growth (SNB-19 CNS) | growth (U251 CNS) | growth (SK-MEL-5 melanoma) | growth (UACC-62 melanoma) | growth (LOX IMVI melanoma) | growth (SK-MEL-28 melanoma) |
| --- | --- | --- | --- | --- | --- | --- | --- | --- | --- | --- | --- | --- | --- | --- | --- | --- | --- | --- | --- |
| COc1cc2c(c(Br)c1N)-c1cc(Br)c(N)cc1C2=O | 79.1% (inactive) | 94.9% (inactive) | 76.7% (inactive) | 29.2% (inactive) | 69.9% (inactive) | 61.6% (inactive) | 57.2% (inactive) | 37% (inactive) | 92.3% (inactive) | 91.1% (inactive) | 81.3% (inactive) | 86.2% (inactive) | 25.9% (inactive) | 69.1% (inactive) | 57.3% (inactive) | 56.5% (inactive) | 74.9% (inactive) | 68.8% (inactive) | 81.4% (inactive) |
| CCOC(=O)c1c[nH]c2cc(OCC3CC3)c(OCC3CC3)cc2c1=O | 102% (inactive) | 121% (inactive) | 106% (inactive) | 119% (inactive) | 114% (inactive) | 109% (inactive) | 103% (inactive) | 105% (inactive) | 115% (inactive) | 115% (inactive) | 104% (inactive) | 111% (inactive) | 114% (inactive) | 117% (inactive) | 119% (inactive) | 112% (inactive) | 104% (inactive) | 113% (inactive) | 110% (inactive) |
| COc1cc(C)cc2oc3oc(=O)c(C(=O)c4cc5cc(Br)ccc5o4)cc3c(=O)c12 | 113% (inactive) | 103% (inactive) | 98.8% (inactive) | 105% (inactive) | 116% (inactive) | 95% (inactive) | 103% (inactive) | 96.8% (inactive) | 105% (inactive) | 100% (inactive) | 103% (inactive) | 110% (inactive) | 86.6% (inactive) | 100% (inactive) | 102% (inactive) | 102% (inactive) | 99.9% (inactive) | 97.4% (inactive) | 106% (inactive) |
| CC(C)[C@H]1COC(=O)N1[C@@H]1C(=O)N([C@@H](CCC(=O)N2CCN(C3CCCC3)CC2)C(=O)N[C@@H]2CCCc3ccccc32)[C@@H]1/C=C/c1cccc(Cl)c1 | 65.3% (inactive) | 45.5% (inactive) | 82.3% (inactive) | 44.7% (inactive) | 50% (inactive) | 28.5% (inactive) | 54% (inactive) | 68.9% (inactive) | 20.5% (inactive) | 36.6% (inactive) | 34.1% (inactive) | 13% (inactive) | 92% (inactive) | 56.6% (inactive) | 46.6% (inactive) | 11.7% (inactive) | 67.8% (inactive) | -18.3% (active) | 71.7% (inactive) |

Source: PubChem BioAssay (NCI)
